# A number with no mark means an inactive call. For some assays here: Potency and affinity values are given separately. Some of the results follow. Entries that show only a call come without a potency. Activity calls are given as the source filed them.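 How the source made its calls, unless noted: active means active in primary screen and both duplicates, each dropping signal beyond three positive-control SD with fluorescence still positive; inactive means the rest.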
# Legend:
# [1] = test system: TRPC4 beta (transient receptor potential cation channel C4), mouse; test: TRPC4 cation channel opening, retest – cell-based, Fluo4 calcium, HEK293 TRPC4beta/mu-opioid, duplicates, 10 µM, confirmation (AID 2426;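 active means fluorescence ratio normalized to control raised more than 50% in primary screen plus both repeat runs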); details: Fluo4 calcium fluorescence, at 10 µM; stronger effect = higher value
# [2] = test system: transient receptor potential cation channel C4 beta (TRPC4), mouse; test: TRPC4 cation channel opening, second retest – cell-based, second round, Fluo4, HEK293 TRPC4beta/mu-opioid, 1 µM, confirmation (AID 2461;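 active means primary screen active and over 50% activation in each of two duplicate runs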); details: Fluo4 calcium fluorescence, at 1 µM; stronger effect = higher value
# [3] = test system: TRPC4 (transient receptor potential cation channel C4 beta), mouse; test: potentiation of DAMGO EC20 TRPC4 response – cell-based, second round, Fluo-4, HEK293 TRPC4beta/mu-opioid, 1 µM, confirmation (AID 2554;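 active means primary screen hit whose fluorescence ratio, in both repeats, exceeds the weak agonist control mean by 3 SD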); details: DAMGO EC20, Fluo-4 calcium flux, at 1 µM; stronger effect = higher value
# [4] = test system: TRPC4 beta (transient receptor potential cation channel C4), mouse; test: potentiation of DAMGO EC20 TRPC4 response – cell-based, Fluo-4, HEK293 TRPC4beta/mu-opioid, confirmation (AID 2555;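 active means primary screen hit whose calcium fluorescence ratio, in both repeats, exceeds the weak agonist control mean by 3 SD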); details: DAMGO EC20, Fluo-4 calcium flux, at 10 µM; stronger effect = higher value
# [5] = molecular target: Short transient receptor potential channel 4 (Mus musculus) (UniProt Q9QUQ5); test: blockers of DAMGO-evoked TRPC4 calcium flux – cell-based, Fluo4, HEK293 TRPC4beta/mu-opioid, confirmation (AID 2636;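 active means calcium signal cut by more than 3 SD below the full-agonist control yet still positive, in both repeats and the earlier primary screen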); details: at 10 µM; stronger effect = higher value
# [6] = molecular target: Short transient receptor potential channel 4 (Mus musculus) (UniProt Q9QUQ5); test: blockers of DAMGO-evoked TRPC4 calcium flux – cell-based, second round, Fluo4, HEK293 TRPC4beta/mu-opioid, 1 µM, confirmation (AID 2637;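 active means calcium signal ratio cut to more than 3 SD under the fully stimulated control mean yet still positive, in both repeats and the primary screen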); details: at 1 µM; stronger effect = higher value
# [7] = molecular target: Short transient receptor potential channel 4 (Mus musculus) (UniProt Q9QUQ5); test: potentiation of DAMGO-evoked TRPC4 calcium signal – cell-based, HEK293 TRPC4/mu-opioid, Fluo-4 calcium, EC20 DAMGO, dose response (AID 434941;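 active means earlier screen potentiator hit that boosts the TRPC4 ion channel at some dose, with a dose response; inactive means no potentiation, no dose response, or not a prior hit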;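 further: calcium entry triggered by an EC20 dose of DAMGO at the co-expressed mu-opioid receptor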)
# [8] = molecular target: Short transient receptor potential channel 6 (Mus musculus) (UniProt Q61143); test: TRPC6 blockade by TRPC4 inhibitor hits – cell-based, HEK293, membrane potential dye, duplicate, selectivity assay for TRPC4 inhibitor project, confirmation (AID 434948); details: HEK293 TRPC6, membrane potential dye fluorescence, at 10 µM, stimulated with maximal-effect acetylcholine; stronger effect = higher value
# [9] = molecular target: Short transient receptor potential channel 6 (Mus musculus) (UniProt Q61143); test: TRPC6 opening by TRPC4 activator hits – cell-based, HEK293, membrane potential dye, duplicate, selectivity assay for TRPC4 activator project, confirmation (AID 434950;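 active means membrane potential signal rise above negative control mean plus 3 SD in both duplicates, also active in the earlier TRPC4 screen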); details: HEK293 TRPC6, membrane potential fluorescence, at 10 µM; activation: stronger effect = higher value; outcome: activation
# [10] = molecular target: Short transient receptor potential channel 6 (Mus musculus) (UniProt Q61143); test: positive modulators of mouse TRPC6 channel – HEK293 cells, membrane potential dye, duplicate, selectivity assay for TRPC4 potentiator project, confirmation (AID 434952;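 active means compound raising the membrane signal above positive-control mean plus 3 SD in both repeats, and a primary screen hit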); details: HEK293 TRPC6, membrane potential dye fluorescence, at 10 µM, maximal acetylcholine added after compound; stronger effect = higher value
# [11] = molecular target: Short transient receptor potential channel 4 (Mus musculus) (UniProt Q9QUQ5); test: calcium flux activators in TRPC4/5HT1a cells, counter-screen for TRPC4 activator project, cell-based, second counter screen, HEK293 TRPC4/5HT1a, Fluo-4 (AID 434977;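 active means calcium signal rise above buffer-control mean plus 5 SD in both duplicates, and also a hit in the primary screen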); details: Fluo-4 calcium flux, at 10 µM; stronger effect = higher value
# [12] = serotonin-gated TRPC4 signal block – cell-based, second counter screen, HEK293 TRPC4/5HT1a, Fluo-4, counter-screen for TRPC4 inhibitor project, confirmation (AID 434978;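 active means primary screen active whose calcium signal fell more than 3 SD beyond the full-serotonin control mean in both duplicate plates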;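 on outcome: serotonin given first at submaximal then at maximal dose after compound preincubation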); details: Fluo-4 calcium flux, at 10 µM, serotonin added to trigger calcium flux; stronger effect = higher value
# [13] = test system: TRPC4 (mouse), co-expressed with 5HT1a in HEK293; test: enhancement of serotonin-evoked TRPC4 response – cell-based, second counter screen, HEK293 TRPC4/5HT1a, Fluo-4, counter-screen for TRPC4 potentiator project, confirmation (AID 434979;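 active means signal rise over 3 SD above mean of control wells given weak agonist, in both repeats and first screen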); details: Fluo-4 calcium flux, at 10 µM, serotonin added at its EC20 dose; stronger effect = higher value
# [14] = nonspecific calcium rise without TRPC4 – cell-based, HEK293 mu-opioid receptor line, counter-screen for TRPC4 activator project, confirmation (AID 449723;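 active means hit in primary screen, with calcium signal over 5 SD above buffer well mean in both duplicates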;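 further: counter screen cells carry the mu-opioid receptor alone and lack TRPC4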); details: HEK293 mu-opioid cells, Fluo-4 calcium fluorescence, at 10 µM; stronger effect = higher value
# [15] = nonspecific potentiation of DAMGO calcium response – cell-based, HEK293 mu-opioid receptor line, counter-screen for TRPC4 allosteric potentiator project, confirmation (AID 449724;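 active means calcium signal rise more than 3 SD above the low-dose agonist control mean, in both duplicate plates and the primary screen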); details: HEK293 mu-opioid receptor cells, Fluo-4 calcium flux, at 10 µM, compound added before EC20 DAMGO stimulus; stronger effect = higher value
# [16] = molecular target: Short transient receptor potential channel 4 (Mus musculus) (UniProt Q9QUQ5); test: DAMGO-gated TRPC4 membrane potential modulation – cell-based, second specificity screen, HEK293 TRPC4/mu-opioid, selectivity assay for TRPC6 inhibitor project, confirmation (AID 2776;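 active means compounds whose fluorescence signal differed from control wells by over 3 SD, either direction, in both duplicate plates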); details: HEK293 TRPC4/MOR, membrane potential dye fluorescence, at 10 µM, channel activated by saturating DAMGO dose; stronger effect = higher value
# [17] = test system: transient receptor potential cation channel C4 (TRPC4), mouse; test: membrane potential change in TRPC4 cells – cell-based, HEK293 TRPC4/mu-opioid, membrane potential dye, selectivity assay for TRPC6 inhibitor project, confirmation (AID 2777;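 active means rise or fall in signal beyond 3 SD of buffer-only wells in both replicate plates, either sign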;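 further: integrated kinetic ratio of fluorescence range over baseline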); details: membrane potential fluorescence, at 10 µM
# [18] = parental HEK293 depolarization signal interference – cell-based, second counter screen, counter-screen for TRPC6 inhibitor project, confirmation (AID 2779;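 active means membrane potential signal moving either way by over 3 SD of the maximum-effect control, in both duplicate plates, meaning non-specific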); details: parental HEK293 membrane potential dye fluorescence; at 10 µM; maximal acetylcholine challenge after compound addition
# [19] = nonspecific voltage dye signal in HEK293 – cell-based, parental HEK293, counter-screen for TRPC6 inhibitor project, confirmation (AID 2780;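 active means membrane potential signal shifting up or down by more than 3 SD of buffer-only wells, on both duplicate plates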); details: parental HEK293 membrane potential dye fluorescence; at 10 µM
# [20] = molecular target: Short transient receptor potential channel 6 (Mus musculus) (UniProt Q61143); test: blockers of TRPC6 cation channel activity – HEK293 cells, membrane potential dye, duplicate, confirmation (AID 488960;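 active means fluorescence ratio falls more than 5 SD below the full-stimulation control mean, in both duplicate runs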;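 on inhibition: integrated fluorescence ratio of peak minus minimum over baseline after agonist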); details: ACh-evoked depolarization, at 10 µM; stronger effect = higher value
# [21] = molecular target: Short transient receptor potential channel 6 (Mus musculus) (UniProt Q61143); test: mouse TRPC6 channel activators, confirmation, HEK293 cells, membrane potential dye, duplicate (AID 488961;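 active means ratio signal rise beyond 5 SD above unstimulated control wells' mean, seen in both duplicate runs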); details: HEK293-TRPC6 membrane potential dye fluorescence, FDSS, at 10 µM; stronger effect = higher value
# [22] = molecular target: Short transient receptor potential channel 4 (Mus musculus) (UniProt Q9QUQ5); test: block of DAMGO-driven TRPC4 calcium entry – cell-based, HEK293 TRPC4/mu-opioid, Fluo-4 calcium, dose response (AID 434942;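 active means primary screen inhibitor hit that blocks the TRPC4 channel at some tested dose, yielding a dose curve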)
# Sequence of Short transient receptor potential channel 6 (Mus musculus) (Q61143 whole entry, looked up): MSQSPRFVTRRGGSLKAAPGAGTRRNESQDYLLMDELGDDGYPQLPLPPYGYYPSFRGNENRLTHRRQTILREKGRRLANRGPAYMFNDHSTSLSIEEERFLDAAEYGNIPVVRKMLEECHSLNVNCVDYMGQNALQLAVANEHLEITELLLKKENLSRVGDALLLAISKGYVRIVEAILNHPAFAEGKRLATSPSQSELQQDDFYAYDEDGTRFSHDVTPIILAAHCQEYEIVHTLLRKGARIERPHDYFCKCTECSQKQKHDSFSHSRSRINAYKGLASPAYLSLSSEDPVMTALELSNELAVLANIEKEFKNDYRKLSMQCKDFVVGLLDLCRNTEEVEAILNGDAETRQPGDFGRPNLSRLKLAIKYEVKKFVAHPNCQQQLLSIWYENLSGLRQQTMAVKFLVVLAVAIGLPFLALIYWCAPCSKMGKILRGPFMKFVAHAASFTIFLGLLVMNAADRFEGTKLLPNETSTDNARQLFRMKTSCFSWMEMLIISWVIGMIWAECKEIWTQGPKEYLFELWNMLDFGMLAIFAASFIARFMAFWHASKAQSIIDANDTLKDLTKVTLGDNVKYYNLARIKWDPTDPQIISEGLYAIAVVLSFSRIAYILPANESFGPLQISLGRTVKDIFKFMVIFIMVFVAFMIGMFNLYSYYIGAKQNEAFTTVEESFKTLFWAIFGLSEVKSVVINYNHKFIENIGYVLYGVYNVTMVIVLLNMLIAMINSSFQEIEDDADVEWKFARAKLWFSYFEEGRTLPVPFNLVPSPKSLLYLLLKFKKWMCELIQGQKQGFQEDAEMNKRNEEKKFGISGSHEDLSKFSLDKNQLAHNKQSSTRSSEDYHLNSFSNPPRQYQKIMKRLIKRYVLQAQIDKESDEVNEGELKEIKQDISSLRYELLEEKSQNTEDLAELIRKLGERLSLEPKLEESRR
# Sequence of Short transient receptor potential channel 4 (Mus musculus) (Q9QUQ5 whole entry, looked up): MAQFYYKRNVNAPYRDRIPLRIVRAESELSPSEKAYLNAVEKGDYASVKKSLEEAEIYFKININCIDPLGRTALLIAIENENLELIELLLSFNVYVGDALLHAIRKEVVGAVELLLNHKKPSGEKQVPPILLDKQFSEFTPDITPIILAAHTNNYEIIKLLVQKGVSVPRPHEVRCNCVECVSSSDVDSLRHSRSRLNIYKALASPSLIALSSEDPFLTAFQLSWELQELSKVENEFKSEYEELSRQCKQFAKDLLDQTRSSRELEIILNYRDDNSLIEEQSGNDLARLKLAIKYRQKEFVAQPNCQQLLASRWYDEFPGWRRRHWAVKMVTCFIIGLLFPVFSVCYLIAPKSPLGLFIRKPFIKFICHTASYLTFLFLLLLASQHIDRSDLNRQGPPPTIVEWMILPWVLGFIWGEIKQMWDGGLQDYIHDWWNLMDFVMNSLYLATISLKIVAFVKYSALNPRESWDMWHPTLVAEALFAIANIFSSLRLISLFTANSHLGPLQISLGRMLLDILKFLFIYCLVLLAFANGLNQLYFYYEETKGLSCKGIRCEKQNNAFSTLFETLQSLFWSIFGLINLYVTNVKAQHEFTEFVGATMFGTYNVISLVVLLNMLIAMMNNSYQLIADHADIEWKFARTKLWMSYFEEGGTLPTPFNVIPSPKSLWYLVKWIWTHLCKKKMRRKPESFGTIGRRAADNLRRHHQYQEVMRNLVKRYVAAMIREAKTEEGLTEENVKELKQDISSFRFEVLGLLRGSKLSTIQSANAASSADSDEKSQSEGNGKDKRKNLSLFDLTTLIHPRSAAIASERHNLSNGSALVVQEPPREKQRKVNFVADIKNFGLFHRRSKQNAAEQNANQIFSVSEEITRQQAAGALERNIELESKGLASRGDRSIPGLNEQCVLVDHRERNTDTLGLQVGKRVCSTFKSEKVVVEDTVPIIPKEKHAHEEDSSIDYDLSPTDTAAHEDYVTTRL
smiles,measurement,setting,value
O=C(N/N=C/c1cccnc1)c1ccccc1OCc1ccc(Cl)cc1,outcome,[1],inactive
same,outcome,[2],inactive
same,outcome,[3],inactive
same,outcome,[4],inactive
same,inhibition,[5],98% (active)
same,inhibition,[6],48% (active)
same,outcome,[7],inactive
same,outcome,[8],inactive
same,outcome,[9],inactive
same,outcome,[10],inactive
same,outcome,[11],inactive
same,inhibition,[12],42.7% (active)
same,outcome,[13],inactive
same,outcome,[14],inactive
same,outcome,[15],inactive
OC(CNC1CCCc2ccccc21)COc1c(Cl)cccc1Cl (stereo unspecified),activation,[1],86% (active)
same,outcome,[2],inactive
same,outcome,[3],inactive
same,outcome,[4],inactive
same,outcome,[5],inactive
same,inhibition,[6],52% (active)
same,outcome,[7],inactive
same,outcome,[8],inactive
same,activation,[9],101% (active)
same,outcome,[10],inactive
same,activation,[11],9.49% (active)
same,inhibition,[12],35.9% (active)
same,outcome,[13],inactive
same,activation,[14],14.8% (active)
same,outcome,[15],inactive
CCNC(=S)N1CCC(C(O)(c2ccccc2)c2ccccc2)CC1,activation,[1],117% (active)
same,outcome,[2],inactive
same,outcome,[3],inactive
same,outcome,[4],inactive
same,inhibition,[5],96% (active)
same,outcome,[6],inactive
same,outcome,[7],inactive
same,outcome,[8],inactive
same,activation,[9],41.5% (active)
same,outcome,[10],inactive
same,outcome,[11],inactive
same,outcome,[12],inactive
same,outcome,[13],inactive
same,outcome,[14],inactive
same,outcome,[15],inactive
CC1CCCN(CCOCCOc2ccccc2-c2ccccc2)C1 (stereo unspecified),outcome,[1],inactive
same,outcome,[2],inactive
same,outcome,[3],inactive
same,outcome,[4],inactive
same,inhibition,[5],90% (active)
same,inhibition,[6],53% (active)
same,outcome,[7],inactive
same,outcome,[8],inactive
same,activation,[9],82% (active)
same,outcome,[10],inactive
same,outcome,[11],inactive
same,inhibition,[12],30.7% (active)
same,outcome,[13],inactive
same,outcome,[14],inactive
same,outcome,[15],inactive
CN(C)C1(CNC(=O)CC(NC(=O)c2ccccc2Cl)c2ccccc2)CCCCC1 (stereo unspecified),outcome,[1],inactive
same,outcome,[2],inactive
same,outcome,[3],inactive
same,outcome,[4],inactive
same,inhibition,[5],88% (active)
same,inhibition,[6],78% (active)
same,outcome,[7],inactive
same,outcome,[8],inactive
same,activation,[9],44.5% (active)
same,outcome,[10],inactive
same,outcome,[11],inactive
same,outcome,[12],inactive
same,outcome,[13],inactive
same,outcome,[14],inactive
same,outcome,[15],inactive
Cc1ccc(S(=O)(=O)Nc2cccc(C(=O)NCC(c3ccccc3)N(C)C)c2)cc1F (stereo unspecified),activation,[1],84% (active)
same,outcome,[2],inactive
same,outcome,[3],inactive
same,outcome,[4],inactive
same,outcome,[5],inactive
same,inhibition,[6],78% (active)
same,outcome,[7],inactive
same,outcome,[8],inactive
same,activation,[9],37.5% (active)
same,outcome,[10],inactive
same,outcome,[11],inactive
same,outcome,[12],inactive
same,outcome,[13],inactive
same,outcome,[14],inactive
same,outcome,[15],inactive
CN(C)CCN(C(=O)C1CCCCC1)c1nc2cc3c(cc2s1)OCO3,outcome,[1],inactive
same,outcome,[2],inactive
same,outcome,[3],inactive
same,outcome,[4],inactive
same,inhibition,[5],75% (active)
same,outcome,[6],inactive
same,outcome,[7],inactive
same,outcome,[8],inactive
same,outcome,[9],inactive
same,outcome,[10],inactive
same,outcome,[11],inactive
same,outcome,[12],inactive
same,outcome,[13],inactive
same,outcome,[14],inactive
same,outcome,[15],inactive
CN(C)C(CNC(=O)c1cc2ccccc2oc1=O)c1ccccc1 (stereo unspecified),activation,[1],65% (active)
same,outcome,[2],inactive
same,outcome,[3],inactive
same,outcome,[4],inactive
same,outcome,[5],inactive
same,inhibition,[6],76% (active)
same,outcome,[7],inactive
same,outcome,[8],inactive
same,outcome,[9],inactive
same,outcome,[10],inactive
same,outcome,[11],inactive
same,outcome,[12],inactive
same,outcome,[13],inactive
same,outcome,[14],inactive
same,outcome,[15],inactive
CCOc1ccccc1N(CC(=O)N1CCOCC1)S(=O)(=O)c1ccccc1,activation,[1],155% (active)
same,outcome,[2],inactive
same,outcome,[3],inactive
same,outcome,[4],inactive
same,outcome,[5],inactive
same,outcome,[6],inactive
same,outcome,[7],inactive
same,outcome,[8],inactive
same,activation,[9],56.5% (active)
same,outcome,[10],inactive
same,activation,[11],94% (active)
same,inhibition,[12],16% (active)
same,outcome,[13],inactive
same,activation,[14],74.4% (active)
same,outcome,[15],inactive
CN1C2C=C(N(CCc3c[nH]c4ccccc34)C(=O)c3ccc(Cl)cc3)CC1CC2 (stereo unspecified),activation,[1],130% (active)
same,outcome,[2],inactive
same,outcome,[3],inactive
same,outcome,[4],inactive
same,outcome,[5],inactive
same,inhibition,[6],80% (active)
same,outcome,[7],inactive
same,outcome,[8],inactive
same,outcome,[9],inactive
same,outcome,[10],inactive
same,outcome,[11],inactive
same,outcome,[12],inactive
same,outcome,[13],inactive
same,outcome,[14],inactive
same,outcome,[15],inactive
CN(C)c1ccc(C2N(C)C(=O)c3ccccc3N2C)cc1 (stereo unspecified),outcome,[16],inactive
same,outcome,[17],inactive
same,signal change vs control,[18],262% (active)
same,outcome,[19],inactive
same,outcome,[20],inactive
same,outcome,[21],inactive
O=C1c2ccccc2C(=O)c2c1cccc2N1CCN(Cc2ccccc2)CC1,outcome,[16],inactive
same,"activity change, negative = inhibition",[17],-17% (active)
same,outcome,[18],inactive
same,membrane potential signal change,[19],-264% (active)
same,inhibition,[20],59.7% (active)
same,outcome,[21],inactive
CCCCNc1nc2ccccc2[nH]1,outcome,[8],inactive
same,outcome,[9],inactive
same,outcome,[10],inactive
OCCC1CN(Cc2ccc3nsnc3c2)CCN1C1CCCC1 (stereo unspecified),outcome,[16],inactive
same,outcome,[17],inactive
same,outcome,[18],inactive
same,outcome,[19],inactive
same,outcome,[20],inactive
same,outcome,[21],inactive
CCOC(=O)N1CCC(O)(c2cc(C)c(C)cc2C)CC1,outcome,[16],inactive
same,outcome,[17],inactive
same,outcome,[18],inactive
same,outcome,[19],inactive
same,inhibition,[20],55% (active)
COc1ccc(N/C(C)=C2/C(=O)C(=O)N(CCO)C2c2ccc(Br)cc2)cc1 (stereo unspecified),activation,[1],289% (active)
same,outcome,[2],inactive
same,potentiation,[3],141% (active)
same,outcome,[4],inactive
same,outcome,[5],inactive
same,outcome,[6],inactive
same,outcome,[22],inactive
same,outcome,[8],inactive
same,activation,[9],31.5% (active)
same,outcome,[10],inactive
same,activation,[11],57.5% (active)
same,outcome,[12],inactive
same,potentiation,[13],60.7% (active)
same,outcome,[14],inactive
same,outcome,[15],inactive

# From PubChem BioAssay
